Laboratory results: paper PMC5540273 (PLoS ONE, 2017)

What was measured:
Conditions in all cases: concentration: 1 μM, replicates: in singlicate; n = 1
FGR = tested on: FGR
FLT1 = tested on: FLT1
FLT3-autoinhibited = tested on: FLT3-autoinhibited
FLT3 = tested on: FLT3
FLT4 = tested on: FLT4
FRK = tested on: FRK
FYN = tested on: FYN
GAK = tested on: GAK
GCN2(Kin.Dom.2,S808G) = tested on: T1, GCN2(Kin.Dom.2,S808G)
T1 construct: gene EIF2AK4

GRK1 = tested on: GRK1
GRK2 = tested on: T2, GRK2
T2 construct: gene ADRBK1

GRK3 = tested on: T3, GRK3
T3 construct: gene ADRBK2

GRK4 = tested on: GRK4
GRK7 = tested on: GRK7
GSK3A = tested on: GSK3A
GSK3B = tested on: GSK3B
HASPIN = tested on: T4, HASPIN
T4 construct: gene GSG2

HCK = tested on: HCK
HIPK1 = tested on: HIPK1
HIPK2 = tested on: HIPK2
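Further: KINOMEscan kinase panel screen.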

Row | SMILES | %Inh (FGR) | %Inh (FLT1) | %Inh (FLT3-autoinhibited) | %Inh (FLT3) | %Inh (FLT4) | %Inh (FRK) | %Inh (FYN) | %Inh (GAK) | %Inh (GCN2(Kin.Dom.2,S808G)) | %Inh (GRK1) | %Inh (GRK2) | %Inh (GRK3) | %Inh (GRK4) | %Inh (GRK7) | %Inh (GSK3A) | %Inh (GSK3B) | %Inh (HASPIN) | %Inh (HCK) | %Inh (HIPK1) | %Inh (HIPK2)
1 | COC(=O)c1c(-c2ccccc2)c2cc(Br)ccc2c(=O)n1Cc1ccc(NC(=O)CCC(=O)O)cc1 | 8% | 0% | 0% | 6% | 9% | 8% | 0% | 0% | 0% | 0% | 19% | 8% | 0% | 31% | 0% | 15% | 6% | 14% | 26% | 28%
2 | Cn1c(=O)c(F)c(Nc2ccc(I)cc2F)c2c(=O)n(OC[C@H](O)CO)cnc21 | 32% | 0% | 0% | 0% | 10% | 0% | 14% | 11% | 0% | 9% | 0% | 0% | 0% | 0% | 0% | 3% | 4% | 10% | 52% | 0%
3 | COC(=O)c1c(-c2ccccc2)c2cc(C)ccc2c(=O)n1Cc1ccccc1 | 2% | 0% | 13% | 0% | 0% | 0% | 0% | 0% | 0% | 0% | 0% | 0% | 28% | 0% | 0% | 0% | 0% | 0% | 0% | 0%
4 | CCC(=O)c1c(-c2ccccc2)c2cc(Cl)ccc2c(=O)n1Cc1cc(S(C)(=O)=O)n(CCC(C)(C)O)n1 | 11% | 29% | 2% | 0% | 15% | 13% | 10% | 8% | 0% | 8% | 0% | 0% | 0% | 29% | 0% | 0% | 43% | 10% | 33% | 29%
5 | Nc1ncnc2c1ncn2-c1ccc(Cl)cc1 [AH2635] | 18% | 39% | 1% | 46% | 9% | 0% | 12% | 7% | 0% | 0% | 0% | 41% | 0% | 0% | 14% | 0% | 21% | 0% | 0% | 0%
6 | COc1cc(Nc2ccnc3ccc(C(F)(F)F)cc23)cc(OC)c1OC [GW577382] | 30% | 9% | 0% | 0% | 3% | 19% | 30% | 86% | 9% | 17% | 0% | 25% | 0% | 0% | 0% | 3% | 29% | 38% | 5% | 0%
7 | CN1C(=O)C(Nc2cc(Cl)c(O)c(Cl)c2)=C(c2ccc(Cl)cc2)C1=O [SB-404321] | 0% | 0% | 0% | 0% | 0% | 0% | 0% | 0% | 6% | 0% | 22% | 28% | 96.7% | 0% | 0% | 0% | 0% | 0% | 0% | 38%
8 | CCc1nc(-c2cccc(C)c2)c(-c2ccncc2)s1 | 19% | 13% | 0% | 0% | 0% | 9% | 0% | 49% | 3% | 25% | 0% | 0% | 0% | 0% | 27% | 0% | 0% | 21% | 30% | 0%
